These results are taken from PubChem BioAssay (EPA / NIEHS).

Experiment [1] can be described thus: IUF_NPC2c_oligodendrocyte_migration_120hr: Leibniz Research Institute for Environmental Medicine (IUF) 120-hour Neural Progenitor Cell Migration Assay for Oligodendrocyte Migration (NPC2c) (AID 2284297).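 Also: O4-positive oligodendrocyte migration distance divided by radial glia migration distance.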 In outline:
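hNPC spheres (GW 16-19 cortex), PDL/laminin, DMEM/F12 3:1 + 1% N2, 37C. Dosing day 0–5, half feed day 3, DMSO ≤0.1%. Fixed 120 h; O4 ICC + Hoechst, HCI. Readout: mean oligodendrocyte distance from sphere edge / radial glia distance.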

Read-out in experiment [2]: Intercellular Adhesion Molecule 1 (ICAM1), ICAM1 (gene 3383)
Kind of experiment: BSK_BE3C_ICAM1: BioMAP Diversity Plus: BE3C Assay for Intercellular Adhesion Molecule 1 (ICAM1) Biomarker Activity (AID 2284278).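 As to outcome: cell-surface ICAM-1 protein level quantified by ELISA.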 The following applies: primary human bronchial epithelial cells. In outline: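 ICAM-1 quantified by ELISA and fitted against DMSO baseline, 24 h post-dosing in BE3C cultures of primary human lung bronchial epithelial cells. Cytotoxicity checked in parallel cultures by total protein SRB staining.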

Read-out in experiment [3]: Interferon-inducible T-cell alpha chemoattractant (ITAC), CXCL11 (gene 6373)
Briefly: BSK_BE3C_ITAC: BioMAP Diversity Plus: BE3C Assay for Interferon-inducible T-cell alpha chemoattractant (ITAC) Biomarker Activity (AID 2284279). The following applies: primary human bronchial epithelial cells. In outline:
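BE3C cells (human primary bronchial epithelium), 24 h compound exposure, I-TAC by ELISA, DMSO = negative control/baseline, positive fitting direction.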

Read-out in experiment [4]: Interleukin-8 (IL8), CXCL8 (gene 3576)
Briefly: BSK_BE3C_IL8: BioMAP Diversity Plus: BE3C Assay for Interleukin-8 (IL8) Biomarker Activity (AID 2284280). The following applies: primary human bronchial epithelial cells. In outline: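 Measured at 24 h after treatment, IL-8 from human primary bronchial epithelial cells is determined by ELISA, and the response is modelled as increasing relative to DMSO negative control.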

Read-out in experiment [5]: Epidermal growth factor receptor (EGFR), EGFR (gene 1956)
Kind of experiment: BSK_BE3C_EGFR: BioMAP Diversity Plus: BE3C Assay for Epidermal growth factor receptor (EGFR) Biomarker Activity (AID 2284281). The following applies: primary human bronchial epithelial cells. The method in brief: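 Measured 24 h after dosing in primary human bronchial epithelial cultures, EGFR was read by ELISA; gain of signal over DMSO control defined activity.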

Read-out in the next experiment: KRT18 (gene 3875)
Briefly: BSK_BE3C_Keratin818: BioMAP Diversity Plus: BE3C Assay for Keratin 818 Biomarker Activity (AID 2284282). The following applies: primary human bronchial epithelial cells. The method in brief:
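ELISA readout of Keratin 8/18 in human primary bronchial epithelial cultures after 24 h chemical exposure, DMSO baseline. Parallel SRB staining (0.1%, TCA-fixed, 560 nm) served as cytotoxicity check.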

Read-out in experiment [6]: Matrix Metallopeptidase 9 (MMP9), MMP9 (gene 4318)
Kind of experiment: BSK_BE3C_MMP9: BioMAP Diversity Plus: BE3C Assay for Matrix Metallopeptidase 9 (MMP9) Biomarker Activity (AID 2284283). Conditions: primary human bronchial epithelial cells. In outline: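 ELISA read-out of MMP-9 after 24 h compound exposure of human lung bronchial epithelial primary cells (BE3C). Fit in gain direction vs DMSO negative control; total protein by SRB in parallel cultures flagged overt cytotoxicity.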

Read-out in experiment [7]: Plasminogen activator inhibitor-1 (PAI1), SERPINE1 (gene 5054)
Kind of experiment: BSK_CASM3C_PAI1: BioMAP Diversity Plus: CASM3C Assay for Plasminogen activator inhibitor-1 (PAI1) Biomarker Activity (AID 2284284).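 Also: PAI-1 protein level measured by ELISA 24 h after dosing.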 Conditions: primary human coronary artery smooth muscle cells.

Read-out in experiment [8]: Monocyte Chemoattractant Protein-1 (MCP1), CCL2 (gene 6347)
Briefly: BSK_hDFCGF_MCP1: BioMAP Diversity Plus: hDFCGF Assay for Monocyte Chemoattractant Protein-1 (MCP1) Biomarker Activity (AID 2284285). The following applies: primary human foreskin fibroblasts. In outline:
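MCP-1 ELISA readout was taken 24 hours after dosing primary human dermal fibroblasts in the hDFCGF system, with DMSO as baseline. Parallel sulforhodamine B staining of total protein tracked overt cytotoxicity.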

Read-out in experiment [9]: Vascular cell adhesion molecule 1 (VCAM1), VCAM1 (gene 7412)
Kind of experiment: BSK_IMphg_VCAM1: BioMAP Diversity Plus: IMphg Assay for Vascular cell adhesion molecule 1 (VCAM1) Biomarker Activity (AID 2284286). Conditions: primary human endothelial cells with macrophages. The method in brief: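 ELISA read-out of VCAM-1 on venular endothelial cell/macrophage co-cultures at 24 h post-treatment, with DMSO as baseline and positive-direction fitting. Parallel sulforhodamine B total-protein staining (560 nm) served as the overt cytotoxicity measure.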

Read-out in experiment [10]: Intercellular Adhesion Molecule 1 (ICAM1), ICAM1 (gene 3383)
Briefly: BSK_hDFCGF_ICAM1: BioMAP Diversity Plus: hDFCGF Assay for Intercellular Adhesion Molecule 1 (ICAM1) Biomarker Activity (AID 2284287). The following applies: primary human foreskin fibroblasts. The method in brief:
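ICAM-1 ELISA readout 24 h after dosing, DMSO as baseline, in human dermal foreskin fibroblast cultures. Cytotoxicity checked in parallel wells by SRB staining (0.1% SRB, 10% TCA fixation, 560 nm).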

Read-out in a further experiment: CD40, CD40 (gene 958)
Briefly: BSK_IMphg_CD40: BioMAP Diversity Plus: IMphg Assay for CD40 Biomarker Activity (AID 2284288). Conditions: primary human endothelial cells with macrophages. The method in brief: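 ELISA read-out of cell-surface CD40 at 24 h in human venular endothelial cell/macrophage co-cultures. Activity fitted in the positive direction against DMSO; parallel SRB staining (560 nm) gauges overt cytotoxicity.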

Read-out in experiment [11]: TIMP metallopeptidase inhibitor 2 (TIMP2), TIMP2 (gene 7077)
Kind of experiment: BSK_hDFCGF_TIMP2: BioMAP Diversity Plus: hDFCGF Assay for TIMP metallopeptidase inhibitor 2 (TIMP2) Biomarker Activity (AID 2284289). Conditions: primary human foreskin fibroblasts. The method in brief:
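Primary human foreskin fibroblasts in the hDFCGF system, dosed for 24 h; TIMP-2 level measured by ELISA, fitted in the positive direction against DMSO; cytotoxicity checked in parallel by sulforhodamine B total protein staining.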

Read-out in experiment [12]: Interleukin-1 alpha (IL1a), IL1A (gene 3552)
Briefly: BSK_IMphg_IL1a: BioMAP Diversity Plus: IMphg Assay for Interleukin-1 alpha (IL1a) Biomarker Activity (AID 2284290). Conditions: primary human endothelial cells with macrophages. The method in brief: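 IL-1α is quantified by ELISA at 24 h in the endothelial/macrophage IMphg co-culture, with gain of signal fitted relative to DMSO. Parallel SRB total-protein staining flags overt toxicity.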

Read-out in experiment [13]: E-selectin (Homo sapiens) (UniProt P16581)
Kind of experiment: BSK_IMphg_ESelectin: BioMAP Diversity Plus: IMphg Assay for Eselectin Biomarker Activity (AID 2284291). The following applies: primary human endothelial cells with macrophages. The method in brief: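 Analysed against DMSO baseline in the positive fitting direction, this endpoint is an ELISA read of E-selectin. It comes from human venular endothelial cells co-cultured with macrophages, sampled 24 h post-dose.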

The nature of experiment [14]: BSK_IMphg_SRB: Viability Assessment in the BioMAP Diversity Plus: IMphg Assay (AID 2284292).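 Also: measured one day after compound addition.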 The following applies: primary human endothelial cells with macrophages. In outline:
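SRB viability endpoint: cultures of human endothelial cells plus macrophages fixed with 10% TCA, stained with 0.1% SRB, read at 560 nm 24 h post-dosing. Only gain-of-signal fitted, relative to DMSO.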

Read-out in experiment [15]: Macrophage colony-stimulating factor (MCSF), CSF1 (gene 1435)
Briefly: BSK_IMphg_MCSF: BioMAP Diversity Plus: IMphg Assay for Macrophage colony-stimulating factor (MCSF) Biomarker Activity (AID 2284293). The following applies: primary human endothelial cells with macrophages. In outline: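 M-CSF was measured by ELISA in human venular endothelial cell/macrophage co-cultures dosed for 24 hours. Sulforhodamine B staining of parallel cultures assessed cytotoxicity; data fitted against DMSO baseline.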

Read-out in experiment [16]: Interleukin-10 (IL10), IL10 (gene 3586)
Kind of experiment: BSK_IMphg_IL10: BioMAP Diversity Plus: IMphg Assay for Interleukin-10 (IL10) Biomarker Activity (AID 2284294). The following applies: primary human endothelial cells with macrophages. The method in brief:
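IL-10 read by ELISA after 24 h chemical exposure of primary human venular endothelial cell/macrophage cocultures, with DMSO as baseline. Parallel SRB staining (560 nm) gauged overt cytotoxicity.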

Experiment [17] in a line: BSK_IMphg_SRB.Mphg: Macrophage Viability Assessment in the BioMAP Diversity Plus: IMphg Assay (AID 2284295). Conditions: primary human endothelial cells with macrophages. In outline:
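Cytotoxicity read-out: parallel cultures fixed with 10% TCA, stained with 0.1% sulforhodamine B, read at 560 nm. System combines venular endothelium and macrophages; sampled 24 h post-dosing, fitted positively relative to DMSO control.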

Read-out in experiment [18]: Thrombomodulin, THBD (gene 7056)
Kind of experiment: BSK_LPS_Thrombomodulin: BioMAP Diversity Plus: LPS Assay for Thrombomodulin Biomarker Activity (AID 2284296). The following applies: primary human HUVEC with PBMC. In outline: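 Thrombomodulin on the surface of LPS-activated endothelial/PBMC co-cultures was quantified by ELISA at 24 hours post-dosing, with DMSO as baseline. Parallel SRB total-protein staining flagged overt cytotoxicity.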

“And” between values parts separate entries of the source, which are not always exact repeats. Equal values may be shown once. The source holds several records for some structures; these can differ, active in one and inactive in another. The source made the active and inactive calls. The calls were made as follows: active = hit-call score of the fitted dose curve at least 0.9, where 1 is the maximum; inactive = score below 0.9.

E-selectin (Homo sapiens), sequence (P16581 whole entry, looked up): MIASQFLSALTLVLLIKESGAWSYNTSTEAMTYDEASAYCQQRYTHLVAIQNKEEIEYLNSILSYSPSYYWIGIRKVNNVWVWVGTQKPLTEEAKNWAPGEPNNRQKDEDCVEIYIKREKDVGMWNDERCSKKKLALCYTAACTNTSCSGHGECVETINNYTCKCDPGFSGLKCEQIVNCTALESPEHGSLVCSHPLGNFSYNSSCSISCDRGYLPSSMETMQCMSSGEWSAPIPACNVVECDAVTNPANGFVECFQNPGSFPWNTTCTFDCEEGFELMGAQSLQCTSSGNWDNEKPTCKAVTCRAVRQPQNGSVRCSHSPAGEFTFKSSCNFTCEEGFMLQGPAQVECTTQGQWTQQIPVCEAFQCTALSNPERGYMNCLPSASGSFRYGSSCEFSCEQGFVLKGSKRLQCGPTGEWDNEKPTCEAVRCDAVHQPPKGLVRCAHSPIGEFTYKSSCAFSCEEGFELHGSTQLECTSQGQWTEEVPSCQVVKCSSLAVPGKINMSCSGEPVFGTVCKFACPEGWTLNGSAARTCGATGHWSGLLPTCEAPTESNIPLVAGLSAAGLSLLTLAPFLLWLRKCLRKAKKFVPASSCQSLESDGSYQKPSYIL

`CC1=C(/C=C/C(C)=C/C=C/C(C)=C/C(=O)O)C(C)(C)CCC1`: the compound was called inactive in experiment [1].

One may read the AC50 as the midpoint of the concentration-response curve, whichever way the signal moves. As for `OCCC(F)(F)C(F)(F)C(F)(F)C(F)(F)C(F)(F)C(F)(F)C(F)(F)C(F)(F)F`, the AC50 was 22.2 µM (active) and 46.7 µM (active) in experiment [2]; 23.5 µM (active) and 18.4 µM (active) in experiment [3]; 12.3 µM (active) and 13.3 µM (active) in experiment [4]; 21.8 µM (active) in experiment [5]; 24.7 µM (active) and 16.8 µM (active) with KRT18 (gene 3875); 14.2 µM (active) and 30 µM (active) in [6]. Moreover, the AC50 in experiment [7] is 44.5 µM (active) and 41 µM (active); in experiment [8] it was 17.1 µM (active) and 11.3 µM (active); in experiment [9], 45.5 µM (active) and 44.5 µM (active); in [10], 18.1 µM (active) and 18.3 µM (active); with CD40, CD40 (gene 958), 46.1 µM (active) and 45.6 µM (active); in experiment [11] it was 5.95 µM (active) and 16.2 µM (active). Also, the AC50 in [12] is 39.6 µM (active); in [13], 47.2 µM (active) and 49.9 µM (active); in [14] it was 50.5 µM (active) and 49.1 µM (active); in experiment [15], 30 µM (active); in [16], 39 µM (active) and 32.8 µM (active); in [17], 46.7 µM (active) and 47.4 µM (active). In addition, the AC50 in experiment [18] is 347 nM (active). The outcome in [5], in experiment [12], in experiment [15] and in experiment [18] was inactive.

Regarding `FC(F)(I)C(F)(F)C(F)(F)C(F)(F)C(F)(F)C(F)(F)I`, the AC50 is 32.3 µM (active) [middle of 5 runs] in [2]; 20.4 µM (active) [middle of 5 runs] in experiment [3]; 19.6 µM (active) [middle of 5 runs] in experiment [4]; 5.13 µM (active) [middle of 5 runs] in experiment [8]; 43.1 µM (active) [middle of 5 runs] in experiment [9]; 5.98 µM (active) [middle of 5 runs] in [10]. Besides, the AC50 in [11] was 5.93 µM (active) and 5.41 µM (active) and 5.49 µM (active); in [12], 30 µM (active) and 22.7 µM (active) and 39.1 µM (active); in experiment [13], 46.1 µM (active) [middle of 5 runs]; in [14], 43.5 µM (active) [middle of 5 runs]; in experiment [15], 44.4 µM (active) [middle of 5 runs]; in [16] it was 33.9 µM (active) [middle of 5 runs]. Also, the AC50 in [17] was 12.6 µM (active) [middle of 5 runs]; in [18] it was 14.6 µM (active) and 23.5 µM (active). The outcome was “inactive” in the experiment with CD40, CD40 (gene 958); “inactive” in experiment [11]; “inactive” in [12]; “inactive” in experiment [18].

As to `CN1CCC[C@H]1c1cccnc1`, the compound was called inactive in experiment [1].

Consider `C[C@@H]1C[C@H]2[C@@H]3CCC4=CC(=O)C=C[C@]4(C)[C@@]3(F)[C@@H](O)C[C@]2(C)[C@@]1(O)C(=O)COP(=O)(O)O`, for which the result (in experiment [2]; in experiment [3]; in experiment [5]; with KRT18 (gene 3875); in [6]; in experiment [7]) was inactive. For the same compound, the outcome was “inactive” in experiment [8]; “inactive” in experiment [9]; “inactive” in [10]; “inactive” with CD40, CD40 (gene 958); “inactive” in experiment [11]; “inactive” in experiment [12]. The result in [14], in [15], in [17] and in experiment [18] was inactive. The AC50 in [4] was 1.6 µM (active) and 182 nM (active); in experiment [9], 3.41 µM (active); with CD40, CD40 (gene 958), 13.3 µM (active); in [11], 966 nM (active); in experiment [12], 3.58 µM (active); in experiment [13], 580 nM (active) and 1.5 µM (active). For the same compound, the AC50 in experiment [16] is 954 nM (active) and 1.38 µM (active); in experiment [17], 4.66 µM (active).
